Polio RdRp inh – inhibitors of poliovirus RNA polymerase binding and polymerization; % elongation, % (compound at 16.7 µg/mL); poliovirus polymerase elongation, fluorescence polarization; hits give low values; hit rate 0.66% among 150,000; P03300; in the data active = % elongation below about 90%
Target sequence (P03300 1749-2209 limits assumed): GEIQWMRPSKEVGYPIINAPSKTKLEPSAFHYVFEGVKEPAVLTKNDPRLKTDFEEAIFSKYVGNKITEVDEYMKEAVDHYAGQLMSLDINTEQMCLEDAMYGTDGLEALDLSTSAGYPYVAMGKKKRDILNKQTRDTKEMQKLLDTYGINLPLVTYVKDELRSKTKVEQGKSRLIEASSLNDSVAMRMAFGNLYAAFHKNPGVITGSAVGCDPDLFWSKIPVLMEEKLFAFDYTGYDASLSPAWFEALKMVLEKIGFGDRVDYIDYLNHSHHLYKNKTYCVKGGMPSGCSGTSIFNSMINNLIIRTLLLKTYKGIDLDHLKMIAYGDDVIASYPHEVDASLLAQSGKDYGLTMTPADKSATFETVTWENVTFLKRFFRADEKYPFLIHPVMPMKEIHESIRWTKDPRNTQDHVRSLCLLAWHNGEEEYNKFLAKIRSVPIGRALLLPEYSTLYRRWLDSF
MbtI inh – inhibitors of Mycobacterium tuberculosis siderophore enzyme MbtI | P9WFX0 | purified MbtI enzyme, fluorescence intensity read-out | inhibition, % (concentration not given with the values) | hit rate 0.89% among 100,000; in the data active = inhibition mostly above about 56%, no sharp cut-off; inactive = mostly below about 77%
Mtb MenB inh – blocks the Mycobacterium tuberculosis MenB enzyme. P9WNP5. MenB enzyme assay, absorbance read-out. inhibition, % (test concentration not listed). hit rate 0.43% among 100,000. AID 540299; in the data active = inhibition above about 21%, passing the limit was not always enough
Each line names hits and unclear results; the compound was inactive in the other large screens; ! = not confirmed by another sample. This is a sample that favours compounds with a hit; in the whole collection about 1.4% have one here.

S=c1[nH]nc(Cc2ccccc2)n1Cc1ccccc1	MbtI inh 62!
Cc1ccc2occ(CC(=O)N(Cc3ccc(C(C)C)cc3)C3CCS(=O)(=O)C3)c2c1 (stereo not given)	none (no result: MbtI inh, Mtb MenB inh)
COC(=O)C(F)C(=O)OC	Polio RdRp inh 88.0
CCCn1c(-c2cccs2)n[nH]c1=O	none
Cc1ccc(C(=O)NS(=O)(=O)c2ccccc2)cc1	none
CCOC(=O)Cn1c(=O)oc2cc(S(=O)(=O)Nc3cc(C)ccc3OC)ccc21	none
CC1CC(C)(C)OC(C2CC=CCC2)O1 (stereo not given)	none
O=C(OC1CCOC1=O)c1cccc(S(=O)(=O)N2CCc3ccccc32)c1 (stereo not given)	none
CSc1ccccc1NC(=O)CN(C)C(=O)C1CCCCC1	none
O=C(O)c1ccc2ccccc2c1O	none
C[C@H]([C@H](C)N1CC(=O)NC(=O)C1)N1CC(=O)NC(=O)C1	none
Cc1cc(C(=O)O)no1	Mtb MenB inh 31.8
Cc1noc(C)c1CSc1ccccc1C(=O)NC(C)c1ccc2c(c1)OCCO2 (stereo not given)	MbtI inh 89
O=C(O)Cn1c2c(c3ccccc31)CSc1ccc(Cl)cc1-2	MbtI inh 96
Cc1cc(NS(=O)(=O)c2ccc(N3C(=O)C=CC3=O)cc2)no1	MbtI inh 93.0
O=C(CCS(=O)(=O)c1ccccc1)N(Cc1cccnc1)c1nc2ccc(F)cc2s1	none (no result: MbtI inh, Mtb MenB inh)
COc1cccc(CN(C)C(=O)c2ccc3c(c2)NC(=O)CS3)c1	none
CCCCOc1ccc(NC(=O)CCC)cc1	none
COC(=O)c1c(-c2cccs2)csc1NC(=O)COc1ccc(C)cc1	none (no result: MbtI inh, Mtb MenB inh)
CNC(=O)c1ccc(OC)c(S(=O)(=O)NC)c1	none
CC(C)CCC1CC(C)(C(C)O)OC1=O (stereo not given)	none
COC(=O)c1ccc(C(=O)OC)cc1	none (no result: MbtI inh)
Cc1ccc(NC(=O)c2ccco2)cc1NC(=O)CSc1ncnc2sc3c(c12)CCC3	none
CCOC(=O)c1c(N=Cc2ccc(OC)c(OC)c2Cl)n[nH]c1C	none
CCCCn1nnc(NC(=O)c2cccc(F)c2)n1	none
N#CC1=C(S)NC(=O)C(C#N)C12CCCCC2 (stereo not given)	MbtI inh 91
Cc1ccc(N(O)S(=O)(=O)c2ccc(C)cc2)cc1	MbtI inh 64.9
O=C(COc1ccccc1)c1ccc(O)c(O)c1O	MbtI inh 94
Cc1cc(Cn2cnc3ccccc3c2=O)no1	none
CC(C)Cn1c(=O)c2sccc2n2c(=S)sc(-c3ccccc3)c12	MbtI inh 68
COc1cccc(NC(=O)CCSc2nc(-c3ccco3)cc(C(F)(F)F)n2)c1	Polio RdRp inh 90 (no result: MbtI inh, Mtb MenB inh)
O=C(COc1ccc2ccccc2c1)Nc1ccc(NC(=O)c2ccco2)cc1	none
COC(=O)C(NC(=O)Nc1ccc(C(C)(C)C)cc1)C(C)C (stereo not given)	none
CCC12CN3CC(C)(CN(C1)C31C(=O)Nc3ccc(Br)cc31)C2=O (stereo not given)	none
O=C(O)/C=C/C(=O)c1ccc(F)cc1	Polio RdRp inh 43, MbtI inh 74 (no result: Mtb MenB inh)
Cc1ccc(O)c(C(=O)c2cnn3c(N)nnc3c2)c1	Polio RdRp inh 64.0
Cc1ccc(NC(=O)CSc2nc(C)cc(C)c2C#N)cc1	Mtb MenB inh 40
CCC(=O)c1ccccc1OCC(=O)Nc1c(F)c(F)c(F)c(F)c1F	none (no result: Mtb MenB inh)
O=C(Cc1ccccc1)Nc1nc(-c2cccs2)cs1	none
O=c1[nH][nH]c(=S)n1C1Cc2ccccc2C1	MbtI inh 67.2
CCOC(=O)c1c(C)sc2c(C)c(C)[nH]c12	none (no result: MbtI inh)
CCCCNc1ncnc2nc[nH]c12	none
Cc1cc(C)c(NS(=O)(=O)c2ccc(NC(=O)c3nc4ncccn4n3)cc2)c(C)c1	none (no result: Polio RdRp inh, Mtb MenB inh)
Cc1nc(-c2ccc3c(c2)CCN3Cc2nnc(-c3ccco3)o2)cs1	none
O=C(/C=C/Sc1nc2ccccc2o1)c1ccccc1	MbtI inh 54.0
COC(=O)C1=C(O)c2ccccc2S(=O)(=O)N1	none (no result: MbtI inh)
Clc1ccc(Cn2nnc3ccccc32)cc1Cl	none
Cc1[nH]c(=S)n(CC2CCCO2)c1C (stereo not given)	MbtI inh 95
CC1CC(C)CN(C(=O)COC(=O)Cc2cn3ccsc3n2)C1 (stereo not given)	none
COC(=O)C(C(=O)OC)C(Nc1ccccc1)c1ccccc1 (stereo not given)	Polio RdRp inh 25 (no result: MbtI inh)
CN(C)Cc1nc2ccccc2c(=O)n1CC#N	none
O=C1C(SCCO)=C(SCCO)C(=O)c2ccccc21	MbtI inh 91.5
CC(C)(C)N1Sc2ccccc2NC1=S	MbtI inh 90!
Cc1cc(NC(C)C)n2nc(-c3ccccc3)nc2n1	none
CN1CCCN(C(=O)C2CCCCN2S(=O)(=O)c2ccccc2)c2nc3ccccc3nc21 (stereo not given)	none
CC(=C1C(=O)c2ccccc2C1=O)N1CCc2ccccc2C1	Polio RdRp inh 89.0
Cc1ccc(-c2nnc(SCC(=O)C(C)(C)C)n2N)cc1	none
CCN(CC)S(=O)(=O)c1ccc(Cl)c(C(=O)OC)c1	none
COC(=O)c1ccc(CS(=O)(=O)c2ccccc2)o1	none (no result: Polio RdRp inh, Mtb MenB inh)
CC(C)C(=O)Nc1ccc2nc(SCC(=O)N3CCc4ccccc43)sc2c1	Polio RdRp inh 83 (no result: MbtI inh, Mtb MenB inh)
Cc1ccc2cc(C)c(N3CC(C)OC(C)C3)nc2c1 (stereo not given)	none (no result: Mtb MenB inh)
O=c1[nH]c(=S)n(-c2cccc(Cl)c2)c2c1CN(C1CCCC1)CN2	Mtb MenB inh 52
COc1ccc(C)cc1NC(=O)CSc1ccc(-c2ccccn2)nn1	Polio RdRp inh 81 (no result: MbtI inh, Mtb MenB inh)
CCC(=O)n1nc(-c2ccco2)nc1SCc1ccccc1	none
CCC(=N)C1=C(O)CC(C)(C)CC1=O	none
O=C(COc1ccccc1O)NCC1CCCO1 (stereo not given)	none (no result: Mtb MenB inh)
CCC(CC)NC(=O)CSc1nnc(-c2ccc(C)cc2)n1N	Polio RdRp inh 78.0
O=C(CCS(=O)(=O)c1ccccc1)N(Cc1ccccn1)c1nc2ccccc2s1	MbtI inh 71
CN(CC(=O)N1CCCC1=O)Cc1ccccc1	none
O=C1CNC(=O)c2c(nc3n2CCC3)N1	Mtb MenB inh 34
N#Cc1ccc(COC(=O)CC2CCS(=O)(=O)C2)cc1 (stereo not given)	none
O=c1[nH][nH]c(=S)n1-c1ccc2c(c1)OCCO2	none (no result: MbtI inh)
Cc1ccc(S(=O)(=O)/N=C2/C=C(Sc3ncn[nH]3)C(=O)c3ccccc32)cc1	MbtI inh 88 (no result: Polio RdRp inh, Mtb MenB inh)
CCCCCSc1ncnc2c1sc1nc(N3CCOCC3)c3c(c12)CCCC3	none (no result: MbtI inh, Mtb MenB inh)
O=C(COC(=O)c1cc(-c2ccc(F)cc2)nc2ccccc12)Nc1ccccc1F	none (no result: Mtb MenB inh)
CCOC(=O)/C(C#N)=C1\CCCCCN1	none (no result: Mtb MenB inh)
Cc1nc2c3cccnc3nn2c(C)c1CCC(=O)NCc1ccccc1	none (no result: MbtI inh, Mtb MenB inh)
Cc1nc2sccn2c1-c1nc(-c2ccccc2)c(C(=O)c2ccc3c(c2)NC(=O)CO3)s1	none (no result: Polio RdRp inh)
CN(C(=O)c1cccc(NC(=O)[C@H]2[C@@H]3C[C@@H]4[C@H]2C(=O)O[C@@H]4C3)c1)c1ccccc1	none
CCOC(=O)c1c(C)c(C)c(C)[nH]c1=S	MbtI inh 91
O=C(Sc1nc2ccccc2o1)c1ccccc1	MbtI inh 95.2
O=c1[nH][nH]c(=S)n1CC1CCCO1 (stereo not given)	none
O=Nc1sc2ccc3ccccc3c2c1O	MbtI inh 69
Cc1ccn(CCC(=O)O)n1	none
CC[C@H](C)C(=O)O[C@H]1C[C@@H](C)C=C2C=C[C@H](C)[C@H](CC[C@@H]3CCCC(=O)O3)[C@H]21	none (no result: MbtI inh)
CCNS(=O)(=O)c1cccs1	none
CC(C)n1c(=O)c2sccc2n2c(=S)sc(-c3ccccc3)c12	none
CCCc1cc(=O)n2[nH]c(C(=O)N3CCC(C)CC3)nc2n1	none
O=C(/C=C/Sc1nc2cc(Cl)ccc2s1)c1ccc(F)cc1	none
CCSC1=C(C#N)C(C)C(C#N)C(=O)N1 (stereo not given)	none (no result: Mtb MenB inh)
